Assay results as given in PubChem BioAssay (EPA / NIEHS).
Calls of active or inactive are those of the source. How the source made its calls: active means hit-call score of the fitted dose curve at least 0.9, where 1 is the maximum; inactive means score below 0.9.

Tests used:
[1] = target: Paired box protein Pax-6 (Homo sapiens) (UniProt P26367); experiment: ATG_Pax6_CIS: Attagene CIS-FACTORIAL HepG2 Assay for human Paired Box 6 (PAX6) (AID 2282956); conditions: HepG2 CIS-FACTORIAL PAX6 reporter transcription, RNA readout; actives raise or lower the signal
Method in brief: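 Values derive from bidirectional curve fitting of reporter mRNA signal relative to DMSO. HepG2 cells bearing transfected cis-regulated MRTUs were exposed for 24 h; transcripts were read by RT-PCR and capillary electrophoresis.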

[2] = ATG_PXRE_CIS: Attagene CIS-FACTORIAL HepG2 Assay for human Pregnane X Receptor Element (PXRE) (AID 2282957); conditions: HepG2 Attagene CIS-FACTORIAL PXRE reporter, mRNA; actives raise or lower the signal
Method in brief: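 Using HepG2 transfected with multiple reporter transcription units, endogenous factor-driven transcription was scored as reporter mRNA after 24 h exposure.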

[3] = ATG_PPRE_CIS: Attagene CIS-FACTORIAL HepG2 Assay for human Peroxisome Proliferator-activated Response Element (PPRE) (AID 2282958); conditions: HepG2 PPRE cis-element reporter, Attagene transcription factor profiling; actives raise or lower the signal
Method in brief: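 Cells are first transfected transiently with the multiplexed reporter library, then dosed for 24 h. Total RNA is reverse-transcribed, amplified, fluorescently end-labeled and HpaI-cut before capillary electrophoresis; activity is fitted bidirectionally against DMSO controls.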

[4] = ATG_RORE_CIS: Attagene CIS-FACTORIAL HepG2 Assay for human RAR-related Orphan Receptor Element (RORE) (AID 2282959); conditions: HepG2 Attagene cis-factorial RORE reporter, mRNA; actives raise or lower the signal
Method in brief: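 Cells were HepG2 carrying transfected cis-regulated reporter constructs, dosed for 24 hours. Total RNA was reverse-transcribed and reporter cDNA amplified, fluorescently labeled and sized by capillary electrophoresis. Activity was fitted bidirectionally relative to DMSO.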

[5] = ATG_Sox_CIS: Attagene CIS-FACTORIAL HepG2 Assay for human SRY-box transcription factor (SOX) (AID 2282960); conditions: HepG2 Attagene cis-factorial SOX reporter, mRNA; actives raise or lower the signal
Method in brief: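 Transient MRTU transfection of HepG2; 24 h compound incubation; TriZol RNA, oligo(dT) RT, PCR, 6-FAM primer extension, HpaI cut, CE. Bidirectional fit, DMSO = baseline.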

[6] = target: Transcription factor Sp1 (Homo sapiens) (UniProt P08047); experiment: ATG_Sp1_CIS: Attagene CIS-FACTORIAL HepG2 Assay for human Specificity Protein 1 (Sp1) (AID 2282961); conditions: HepG2 Sp1 cis-reporter transcription, actives raise or lower the signal
Method in brief: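 Endogenous Sp1 activity was gauged in human liver HepG2 cells bearing transfected reporter units under a cis-regulating promoter. After 24 h dosing, reporter mRNA was quantified by RT-PCR with capillary electrophoresis, and activity fitted bidirectionally versus DMSO.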

[7] = ATG_SREBP_CIS: Attagene CIS-FACTORIAL HepG2 Assay for human Sterol Regulatory Element Binding (SREBP) (AID 2282962); conditions: HepG2 Attagene cis-factorial SREBP reporter, mRNA; actives raise or lower the signal
Method in brief: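 Values derive from bidirectional curve fitting with DMSO as baseline. The underlying measurement is reporter mRNA from cis-element-regulated units in transiently transfected HepG2, quantified by RT-PCR and capillary electrophoresis after 24 h exposure.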

[8] = ATG_TA_CIS: Attagene CIS-FACTORIAL HepG2 Assay for human TA Basal Promoter (AID 2282964); conditions: HepG2 Attagene CIS-factorial TA basal promoter reporter; actives raise or lower the signal
Method in brief: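 Steps: transfect HepG2 with MRTUs; dose 24 h; isolate RNA, DNase-treat, reverse-transcribe; PCR and FAM-label reporter cDNA; digest with HpaI 2h at 37 C; run capillary electrophoresis. Activity fitted both directions against DMSO.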

[9] = ATG_TCF_b_cat_CIS: Attagene CIS-FACTORIAL HepG2 Assay for human T-Cell-Factor with beta-catenin (TCF/b-cat) (AID 2282965); conditions: HepG2 TCF/beta-catenin cis-reporter transcription, actives raise or lower the signal
Method in brief: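 Cells of the HepG2 line carry transiently transfected reporter units whose promoters respond to endogenous factors. Twenty-four hours post-dosing, reporter mRNA induction is measured by fluorescent RT-PCR and capillary electrophoresis, with DMSO as baseline.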

[10] = target: Signal transducer and activator of transcription 3 (Homo sapiens) (UniProt P40763); experiment: ATG_STAT3_CIS: Attagene CIS-FACTORIAL HepG2 Assay for human Signal Transducer and Activator of Transcription 3 (STAT3) (AID 2282963); conditions: HepG2, Attagene cis-factorial STAT3 reporter transcription; actives raise or lower the signal
Method in brief: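 Fluorescence intensity of 6-FAM-labelled reporter fragments, separated by capillary electrophoresis after RT-PCR, gave the signal. Cells were HepG2 transfected with cis-element reporter units and treated 24 h; fitting was bidirectional relative to DMSO.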

Measured: AC50

Paired box protein Pax-6 (Homo sapiens), sequence (P26367 whole entry, looked up): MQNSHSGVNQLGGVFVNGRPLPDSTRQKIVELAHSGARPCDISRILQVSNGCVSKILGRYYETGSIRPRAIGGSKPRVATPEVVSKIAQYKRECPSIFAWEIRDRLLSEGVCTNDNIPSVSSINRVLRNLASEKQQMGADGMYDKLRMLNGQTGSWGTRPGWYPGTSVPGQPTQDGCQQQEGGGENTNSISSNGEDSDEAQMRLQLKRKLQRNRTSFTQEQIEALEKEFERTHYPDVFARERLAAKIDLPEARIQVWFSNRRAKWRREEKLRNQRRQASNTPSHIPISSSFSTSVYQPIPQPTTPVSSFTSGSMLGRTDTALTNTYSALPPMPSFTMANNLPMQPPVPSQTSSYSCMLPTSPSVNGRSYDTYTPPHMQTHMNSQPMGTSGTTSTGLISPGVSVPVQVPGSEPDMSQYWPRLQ
Transcription factor Sp1 (Homo sapiens), sequence (P08047 whole entry, looked up): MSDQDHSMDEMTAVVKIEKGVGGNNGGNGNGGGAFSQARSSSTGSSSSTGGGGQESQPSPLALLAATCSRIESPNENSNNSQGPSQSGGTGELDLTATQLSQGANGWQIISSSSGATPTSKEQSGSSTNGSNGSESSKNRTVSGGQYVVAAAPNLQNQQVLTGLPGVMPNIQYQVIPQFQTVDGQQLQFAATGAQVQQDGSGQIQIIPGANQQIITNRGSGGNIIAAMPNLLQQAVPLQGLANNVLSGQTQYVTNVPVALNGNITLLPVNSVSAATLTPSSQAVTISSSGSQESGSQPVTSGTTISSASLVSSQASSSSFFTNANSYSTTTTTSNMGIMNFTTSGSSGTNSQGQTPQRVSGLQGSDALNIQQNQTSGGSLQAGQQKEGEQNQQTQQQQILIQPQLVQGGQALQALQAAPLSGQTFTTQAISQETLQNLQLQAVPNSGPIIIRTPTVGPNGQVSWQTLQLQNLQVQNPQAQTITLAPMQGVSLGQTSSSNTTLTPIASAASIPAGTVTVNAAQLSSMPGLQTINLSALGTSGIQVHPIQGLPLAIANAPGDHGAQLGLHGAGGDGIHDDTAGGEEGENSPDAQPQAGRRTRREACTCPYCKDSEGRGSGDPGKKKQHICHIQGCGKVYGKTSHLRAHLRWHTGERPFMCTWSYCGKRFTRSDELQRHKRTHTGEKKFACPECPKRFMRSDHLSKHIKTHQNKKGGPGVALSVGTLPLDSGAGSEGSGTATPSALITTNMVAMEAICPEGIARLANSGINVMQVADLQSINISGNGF
Signal transducer and activator of transcription 3 (Homo sapiens), sequence (P40763 whole entry, looked up, the tested form may be a part): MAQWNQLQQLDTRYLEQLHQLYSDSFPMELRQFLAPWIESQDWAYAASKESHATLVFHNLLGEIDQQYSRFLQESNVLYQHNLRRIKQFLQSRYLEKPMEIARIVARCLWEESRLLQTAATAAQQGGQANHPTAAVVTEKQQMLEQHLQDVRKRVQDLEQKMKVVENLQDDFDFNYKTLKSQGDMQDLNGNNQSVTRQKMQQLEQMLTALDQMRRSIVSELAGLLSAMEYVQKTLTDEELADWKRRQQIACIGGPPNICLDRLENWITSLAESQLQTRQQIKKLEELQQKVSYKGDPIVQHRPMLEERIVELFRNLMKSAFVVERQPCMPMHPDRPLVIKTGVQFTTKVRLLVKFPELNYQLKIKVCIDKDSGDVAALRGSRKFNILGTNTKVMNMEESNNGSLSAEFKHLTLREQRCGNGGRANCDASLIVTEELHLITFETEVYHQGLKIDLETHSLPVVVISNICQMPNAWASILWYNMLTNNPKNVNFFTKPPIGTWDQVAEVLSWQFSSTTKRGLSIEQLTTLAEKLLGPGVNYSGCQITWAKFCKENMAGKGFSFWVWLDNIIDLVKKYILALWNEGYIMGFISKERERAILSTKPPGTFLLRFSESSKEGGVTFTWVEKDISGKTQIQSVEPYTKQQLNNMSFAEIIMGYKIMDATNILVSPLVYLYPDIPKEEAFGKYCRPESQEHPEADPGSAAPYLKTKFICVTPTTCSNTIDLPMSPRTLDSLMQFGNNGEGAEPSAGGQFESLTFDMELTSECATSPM

CCCCCCCCCCc1ccccc1
not listed: [10]
inactive: all other assays above

C=CC(=O)NC(C)(C)CS(=O)(=O)O
not listed: [6]
inactive: all other assays above

CC=CCO
active: [2] 26.8 µM
not listed: [6]
inactive: all other assays above

Cc1cccc(C(=O)O)c1
not listed: [6]
inactive: all other assays above

CC[C@H]1OC(=O)[C@H](C)[C@@H](O[C@H]2C[C@@](C)(OC)[C@@H](O)[C@H](C)O2)[C@H](C)[C@@H](O[C@@H]2O[C@H](C)C[C@H](N(C)C)[C@H]2O)[C@](C)(O)C[C@@H](C)C(=NOCOCCOC)[C@H](C)[C@@H](O)[C@]1(C)O
not listed: [6]
inactive: all other assays above

[Cl][Nd]([Cl])[Cl]
not listed: [6]
inactive: all other assays above

CC(C)C1=CC2=CC[C@@H]3[C@](C)(CCC[C@@]3(C)C(=O)O)[C@H]2CC1
active: [1] 71.2 µM | [2] 1.33 µM | [4] 43.1 µM | [7] 25.9 µM | [8] 89.6 µM
inactive: [3] | [6] | [10] | [9]

CC(=O)OCc1ccco1
not listed: [5]
inactive: all other assays above

C=CC(=O)OCCOC1C2CCC1C1CC=CC12 (stereo unspecified)
not listed: [6]
inactive: all other assays above

CCCCCCCC/C=C\CCCCCCCC(=O)OCCO
active: [2] 12.8 µM
not listed: [6]
inactive: all other assays above

CCCOCCOCCOCCO
not listed: [6]
inactive: all other assays above

COC(=O)c1ccc2cc(C(=O)OC)ccc2c1
not listed: [5]
inactive: all other assays above

C(=CC=Nc1ccccc1)C=CNc1ccccc1
active: [2] 32.3 µM
not listed: [6]
inactive: all other assays above

CC1(C)O[C@@H]2C[C@H]3[C@@H]4C[C@H](F)C5=CC(=O)CC[C@]5(C)[C@H]4[C@@H](O)C[C@]3(C)[C@]2(C(=O)CO)O1
active: [2] 22.8 µM
not listed: [5]
inactive: all other assays above

[Cl][Bi]([Cl])([c]1ccccc1)([c]1ccccc1)[c]1ccccc1
active: [1] 5.48 µM | [5] 5.6 µM | [9] 5.75 µM
not listed: [6]
inactive: all other assays above

CCCCC(CC)COC(=O)c1ccccc1 (stereo unspecified)
active: [2] 27.6 µM
not listed: [5]
inactive: all other assays above

CCCOC(=O)CCCCC(=O)OCCC
active: [2] 65.4 µM
not listed: [6]
inactive: all other assays above

N[C@H]1C(O)O[C@H](CO)[C@H](O)[C@@H]1O (stereo partly specified)
not listed: [10]
inactive: all other assays above

O=C(c1ccc(O)cc1)c1ccc(O)cc1O
active: [2] 35.8 µM | [3] 100 µM | [7] 100 µM
not listed: [5]
inactive: all other assays above

NC(=O)NNC(N)=O
not listed: [5]
inactive: all other assays above

Nc1ccc(-c2ccc(F)cc2)cc1
active: [2] 27.4 µM
not listed: [5]
inactive: all other assays above

CC1(C)S[C@@H]2[C@H](NC(=O)COc3ccccc3)C(=O)N2[C@H]1C(=O)O
active: [2] 4.35 µM
not listed: [6]
inactive: all other assays above

O=C1c2ccccc2C(=O)C1c1nc2ccccc2c(Br)c1O
active: [2] 5.42 µM
not listed: [5]
inactive: all other assays above

CCO[Si](CCCN=C=O)(OCC)OCC
active: [2] 13.9 µM
not listed: [5]
inactive: all other assays above

CCOc1nc(F)cc2nc(S(=O)(=O)Nc3c(Cl)cccc3C(=O)OC)nn12
active: [2] 7.46 µM
not listed: [5]
inactive: all other assays above

O=S(=O)(O)CC(O)CCl (stereo unspecified)
not listed: [5]
inactive: all other assays above

COCCOCCOCCOCCOC
not listed: [6] | [10]
inactive: all other assays above

O=C1C=CC(=O)O1
not listed: [5]
inactive: all other assays above

C=C[Si](OC(C)=O)(OC(C)=O)OC(C)=O
active: [2] 3.6 µM
not listed: [6]
inactive: all other assays above

O=C(/C=C/C=C/c1ccc2c(c1)OCO2)N1CCCCC1
active: [2] 2.37 µM | [8] 66.9 µM
not listed: [6]
inactive: all other assays above

NC(=O)C1CO1 (stereo unspecified)
not listed: [6] | [10]
inactive: all other assays above

Cc1cccc(N(C)C(=S)Oc2ccc3ccccc3c2)c1
active: [2] 0.61 µM | [3] 24.4 µM | [4] 20.5 µM
not listed: [6]
inactive: all other assays above

OC1CCCCCCCCCCC1
active: [2] 4.47 µM
not listed: [5]
inactive: all other assays above

CC(=O)Oc1ccc(C)cc1
not listed: [6]
inactive: all other assays above

CCCCCCCOC(=O)CCC
active: [2] 48 µM
not listed: [6]
inactive: all other assays above

CCCCCCC1(C)CCC(=O)O1 (stereo unspecified)
active: [2] 30.3 µM
not listed: [6]
inactive: all other assays above

CCCCCCC(O)CO (stereo unspecified)
not listed: [5]
inactive: all other assays above

COC(=O)c1c(C)cc(O)c(C)c1O
not listed: [10]
inactive: all other assays above

CC(C)CCCC(C)CC=O (stereo unspecified)
active: [2] 65.1 µM
not listed: [6]
inactive: all other assays above

Cc1ccc(C(C)c2ccc(C)c(C)c2)cc1C
active: [2] 3.88 µM | [7] 147 µM
not listed: [6] | [10]
inactive: all other assays above

Cc1ccc(N)c([N+](=O)[O-])c1
not listed: [5]
inactive: all other assays above

ON(Cc1ccccc1)Cc1ccccc1
active: [2] 41.6 µM
not listed: [4]
inactive: all other assays above

CCCCCCCCCCCCCCCC[N+](C)(C)CC
active: [4] 8.95 µM | [9] 5.99 µM
not listed: [5] | [10]
inactive: all other assays above

CC/C=C\CCOC(=O)CCCCC
not listed: [4]
inactive: all other assays above

CNC(=S)NN
not listed: [5]
inactive: all other assays above

CC(=O)OC1C2(C)CCC(C2)C1(C)C (stereo unspecified)
not listed: [4]
inactive: all other assays above

CC=CC(=O)N(CC)c1ccccc1C
active: [2] 11.1 µM
not listed: [3]
inactive: all other assays above

CC(C)c1ccc2cc(C(C)C)ccc2c1
active: [5] 59.9 µM
not listed: [3]
inactive: all other assays above

CC1(C)O[C@@H]2C[C@H]3[C@@H]4C[C@H](F)C5=CC(=O)C=C[C@]5(C)[C@@]4(F)[C@@H](O)C[C@]3(C)[C@]2(C(=O)CO)O1
active: [2] 6.12 µM
not listed: [4]
inactive: all other assays above

CCOC(=O)NNc1nncc2ccccc12
not listed: [4]
inactive: all other assays above
